We go through eleven compounds from PubChem BioAssay AID1860 (The Scripps Research Institute Molecular Screening Center, 2009).

In the experiment the test system is VIM-2 metallo-beta-lactamase [Pseudomonas aeruginosa]. As to the kind of experiment: P. aeruginosa VIM-2 enzyme inhibition – biochemical, epi-absorbance, HTS, confirmation (AID 1860).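 Further: 0% = enzyme with vehicle and 100% = no enzyme.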 The settings on record: purified VIM-2 enzyme, nitrocefin absorbance; at 5.6 µM; active compounds read high.

Some of the results follow. Values without a mark were called inactive. Calls of active or inactive are those of the source. No stated cut-off is given here; in the data, active means inhibition above about 8%; inactive means the rest.

By inhibition is commonly meant the change of the read-out against control, counted positive when it falls. With `CN1C(=O)c2cccc3c(N)ccc(c23)C1=O`, the inhibition was 48.4% (active).
Consider `Cc1cc2nc3c(=O)n(Cc4ccccc4)c(=O)[nH]c3nc2cc1N`, for which the inhibition is 16.6% (active).
Next, `Nc1c(C(=O)c2cccs2)sc2nsc(SCCN3CCCCC3)c12`: 31.7% (active).
The value for `NS(=O)(=O)c1ccc(NC(=O)COC(=O)c2c3c(nc4ccccc24)/C(=C\c2ccc4c(c2)OCO4)CCC3)cc1` was -1.18%.
Next, `Cc1nn(C)cc1N1C(=O)c2cccc3c(N)ccc(c23)C1=O`: 35.2% (active).
`CCC(=C/c1sc2ccc3ccccc3c2[n+]1C)/C=C1\Sc2ccc3ccccc3c2N1C`: the inhibition was 12% (active).
For the compound `c1ccc(-c2nccc(-c3ccc(-n4cnc5ccccc54)cc3)n2)nc1`, the inhibition is 71.7% (active).
Next, `C/C(=N\Nc1ccc(S(N)(=O)=O)cc1[N+](=O)[O-])c1cccs1`: 17.3% (active); `COc1cc(/C=C2/SC(=S)N(Cc3ccccc3)C2=O)cc(OC)c1O`: 13.7% (active); `NC(=O)c1ccc(NC(=O)COC(=O)c2c3c(nc4ccccc24)/C(=C\c2ccc4c(c2)OCO4)CCC3)cc1`: -0.41%.
Next, `Oc1ccc2ccc3cccc[n+]3c2c1`: 30.2% (active).
